Laboratory results published in the supplement of paper PMC10338343.

System: MILI (PIWIL2) piRISC loaded with L1MC piRNA (26 nt)
Assay: pre-steady-state target cleavage rate (min^-1); guide: L1MC piRNA 5'p-UAACUAAAUACUAUGCAAGCUGUAGG; MIWI and MILI are mouse PIWI proteins and EfPiwi is from a freshwater sponge; tags in brackets are library labels; higher = faster piRNA-guided slicing of the target
Settings: auxiliary factor: none (no GTSF1)
Outline: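 Active affinity-purified piRISC (1 nM) loaded with one synthetic guide was mixed with a transcribed, DNA-blocked target RNA library (0.1 nM), with or without 500 nM GTSF1 partner protein, in HEPES–potassium acetate buffer at 33 °C for 0–8 or 0–960 min. Uncleaved targets were sequenced, normalised to depth and to weakly complementary targets, and pooled across three trials, with k3 capped at 0.0001 min^-1. The pre-steady-state cleavage rate was determined with a burst-and-steady-state fit.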

pre-steady-state target cleavage rate, < 0.0001:
UCCUGGAUGUCGUACGAUAGUAUUUAGUUA
UCCUGGAUGUCGAACGAUAGUAUGUUAGUUA
UCCUGGAUGUCGAACGUAUGUACUUUAGUUA
UCCUGGAUGUCGAACGUACGUAUUUAGUUA
UCCUGGAUGUCGAACGUUAGUAUUUAGUGUA
UCCUGGAUGUCGAACGUAAGUAUUUAUUUA
